Assay results taken from PubChem BioAssay AID504832 (National Center for Advancing Translational Sciences (NCATS), 2011).
The campaign covered roughly 310,000 compounds. About 18,000 (5.8%) were called active. About 22% were inconclusive and are not listed. This excerpt belongs to a sample that is enriched for actives. A number with no mark means an inactive call. Calls follow the shape of the dose curve; as a rule, active = well fitted inhibition curve with a large enough effect; inconclusive = small, poorly fitted or top-dose-only effect, or another doubt; inactive = no such curve, though single readings can be large or run the other way.

Test: Primary qHTS for delayed death inhibitors of the malarial parasite plastid, 48 hour incubation
Conditions: P. falciparum luciferase growth in erythrocytes; series mostly up to 28.7 µM; activity change, negative = inhibition: at the top concentration
Summary of the method: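 Parasite viability was followed by luminescence of a genomically integrated firefly luciferase. Cultures held 0.1% parasitemia at 2% hematocrit (final), incubated under 5% CO2 at 37 C.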
% is scaled to controls: 0 for no effect and ±100 for the full control effect; potency is read from the fitted curve at half-maximal effect.

Row | Structure (SMILES) | activity change, negative = inhibition [%] | Potency
1 | COC(=O)c1cc(C(=O)CSc2nc(C)cc(C)n2)ccc1O | 54.2 | –
2 | Cc1cc(Cl)c2oc(C(=O)N3CCC(O)(c4ccccc4)CC3)c(C)c2c1 | -1.89 | –
3 | CC(C)n1c(SCC(=O)Nc2ccccc2N2CCCCC2)nc2c1c(=O)n(C)c(=O)n2C | -8.49 | –
4 | COc1ccc(C(=O)Nc2ccc3nc(N4CCCCC4)cc(C)c3c2)cc1OC | – | 3.7 µM (active)
5 | COc1ccc(F)cc1C(=O)COC(=O)c1n[nH]c(=O)c2ccccc12 | -8.28 | –
6 | COc1cc(/C=N/NC(=O)c2ccc(N3CCCC3=O)cc2)ccc1O | 45.3 | –
7 | Cc1ccc(S(=O)(=O)N(C)C)cc1NC(=O)c1ccc(-n2cncn2)c([N+](=O)[O-])c1 | -0.637 | –
8 | COC(=O)c1ccc(C)c(NC(=O)C2CC(=O)N(C3CCCC(C)C3C)C2)c1 (stereo unspecified) | -11.9 | –
9 | COc1ccc(Cl)cc1NC(=O)c1oc(C)nc1C | 24 | –
10 | CCOC(=O)N1CCN(C(=O)C(=O)Nc2sc3c(c2C#N)CC(C)(C)OC3)CC1 | 16 | –
11 | COc1ccc(/C=C2\SC(=O)N(CCC(=O)NC3CCS(=O)(=O)C3)C2=O)cc1 (stereo unspecified) | 106 | –
12 | S=c1[nH]ccn1-c1ccc(Cl)cc1 | 165 | –
13 | Cc1cc(NC(=O)COc2ccc([N+](=O)[O-])cc2)no1 | -10.4 | –
14 | O=C(CSc1nnc(-c2ccco2)n1Cc1ccccc1)NC(=O)NCc1ccco1 | – | 10.4 µM (active)
15 | O=C(OCc1nnc(-c2ccccc2)o1)c1cc(=O)[nH]c2ccccc12 | -27.5 | –
16 | CCCOc1ccc(/C=N/NC(=O)C2CC2)c(OCCC)c1 | – | 11.7 µM (active)

Row | Structure (SMILES) | activity change, negative = inhibition [%] | Potency
17 | O=C(NCC1(N2CCCCC2)CCCCC1)c1ccc(NS(=O)(=O)c2ccc(F)cc2)cc1 | – | 14.7 µM (active)
18 | CCOC(=O)N1CCN(S(=O)(=O)c2ccc(OC)cc2)CC1 | -4.19 | –
19 | CC(Oc1ccc(F)cc1)C(=O)N1CCN(c2ncccn2)CC1 (stereo unspecified) | 4.64 | –
20 | Cn1c(C(=O)NCCCN2CCN(c3cccc(Cl)c3)CC2)cc2c(=O)n(C)c3ccccc3c21 | -10.9 | –
21 | Cc1ccc(NS(=O)(=O)c2ccc(-c3ccc(=O)[nH]n3)o2)c(C)c1 | 19.5 | –
22 | Cc1cc(Oc2ccc(Cl)cc2)nc(SCC(=O)c2ccccc2)n1 | 11.4 | –
23 | CCC(=O)OCCNc1nc(-c2ccccc2)nc2ccccc12 | 20.8 | –
24 | CC(=O)Nc1ccc(S(=O)(=O)N(C)c2nc3ccccc3nc2Cl)cc1 | -27 | –
25 | O=C(NCCCO)c1cc2c([nH]c3ccccc32)c(-c2ccc(F)cc2)n1 | – | 9.28 µM (active)
26 | Cc1ccc(CC2CC(=O)N(c3cc(C)ccc3C)C2=O)cc1 (stereo unspecified) | 4.56 | –
27 | COC(=O)C1=C(Nc2ccc(C)cc2)C=C(C)C(C(=O)OC)C1c1ccc(F)cc1 (stereo unspecified) | – | 3.7 µM (active)
28 | COc1ccc(F)cc1S(=O)(=O)NCC(c1ccc2c(c1)OCO2)N1CCN(C)CC1 (stereo unspecified) | 0.254 | –
29 | O=C(Cn1c(NCCO)nc2ccccc21)c1ccc(Cl)cc1Cl | – | 13.1 µM (active)
30 | O=C(Cn1c(=O)n(Cc2ccco2)c(=O)c2ccccc21)NCC1CCCO1 (stereo unspecified) | 0.136 | –
31 | CCCOC(=O)c1[nH]c2c(c1C)C(=O)CC(c1cc(OC)c(OC)c(OC)c1)C2 (stereo unspecified) | – | 1.65 µM (active)
